# Laboratory results: ChEMBL document CHEMBL2218924, “A broad activity screen in support of a chemogenomic map for kinase signalling research and drug discovery” (Biochem J, 2013)
# Legend:
# [1] = target: ALK tyrosine kinase receptor (Homo sapiens) (UniProt Q9UM73); settings: at 10 µM
# [2] = target: T1, Activin receptor type-1B (Homo sapiens) (UniProt P36896); settings: at 1 µM
# T1 sequence (whole entry): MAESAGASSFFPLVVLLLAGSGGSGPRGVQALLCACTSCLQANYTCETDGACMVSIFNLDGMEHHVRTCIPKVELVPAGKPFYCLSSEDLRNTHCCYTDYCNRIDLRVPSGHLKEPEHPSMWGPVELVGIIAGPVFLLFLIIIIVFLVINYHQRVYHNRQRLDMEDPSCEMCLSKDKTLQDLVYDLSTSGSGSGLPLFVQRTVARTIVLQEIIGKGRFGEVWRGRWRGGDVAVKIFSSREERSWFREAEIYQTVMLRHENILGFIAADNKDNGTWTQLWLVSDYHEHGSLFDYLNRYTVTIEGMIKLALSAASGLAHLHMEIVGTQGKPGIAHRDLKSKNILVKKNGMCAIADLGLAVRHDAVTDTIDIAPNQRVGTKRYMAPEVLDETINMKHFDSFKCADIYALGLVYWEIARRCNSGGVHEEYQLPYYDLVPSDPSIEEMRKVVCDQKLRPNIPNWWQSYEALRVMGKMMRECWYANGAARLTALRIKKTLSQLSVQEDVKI
# [3] = target: T1, Activin receptor type-1B (Homo sapiens); settings: at 10 µM
# [4] = target: T2, AMP-activated protein kinase (AMPK) alpha-1/beta-1/gamma-1 (Homo sapiens) (UniProt P54619+Q9Y478+Q13131); settings: at 1 µM
# [5] = target: T2, AMP-activated protein kinase (AMPK) alpha-1/beta-1/gamma-1 (Homo sapiens); settings: at 10 µM
# [6] = target: T3, AMP-activated protein kinase, AMPK (Homo sapiens) (UniProt P54646+O43741+P54619+Q9UGJ0+Q9Y478+Q13131+Q9UGI9); settings: at 1 µM
# [7] = target: T3, AMP-activated protein kinase, AMPK (Homo sapiens); settings: at 10 µM
# [8] = target: T4, NUAK family SNF1-like kinase 1 (Homo sapiens) (UniProt O60285); settings: at 1 µM
# T4 sequence (whole entry): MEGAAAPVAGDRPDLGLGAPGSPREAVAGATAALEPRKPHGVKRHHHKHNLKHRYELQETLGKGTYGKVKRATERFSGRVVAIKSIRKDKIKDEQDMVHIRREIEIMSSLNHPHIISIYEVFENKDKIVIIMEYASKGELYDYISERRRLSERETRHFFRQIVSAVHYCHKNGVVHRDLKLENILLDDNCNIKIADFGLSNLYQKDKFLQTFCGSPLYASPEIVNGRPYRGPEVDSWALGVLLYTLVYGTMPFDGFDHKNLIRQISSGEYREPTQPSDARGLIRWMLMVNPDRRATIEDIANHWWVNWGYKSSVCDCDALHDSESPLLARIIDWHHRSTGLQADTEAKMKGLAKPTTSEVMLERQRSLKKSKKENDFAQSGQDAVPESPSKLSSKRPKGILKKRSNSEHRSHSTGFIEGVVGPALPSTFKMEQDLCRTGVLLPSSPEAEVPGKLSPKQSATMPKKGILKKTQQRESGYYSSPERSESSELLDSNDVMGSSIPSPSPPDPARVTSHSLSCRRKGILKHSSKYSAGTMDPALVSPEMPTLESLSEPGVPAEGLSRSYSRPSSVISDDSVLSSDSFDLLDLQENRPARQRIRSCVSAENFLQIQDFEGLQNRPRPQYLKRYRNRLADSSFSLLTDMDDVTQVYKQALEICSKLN
# [9] = target: T4, NUAK family SNF1-like kinase 1 (Homo sapiens); settings: at 10 µM
# [10] = target: T5, Mitogen-activated protein kinase kinase kinase 5 (Homo sapiens) (UniProt Q99683); settings: at 1 µM
# T5 sequence (whole entry): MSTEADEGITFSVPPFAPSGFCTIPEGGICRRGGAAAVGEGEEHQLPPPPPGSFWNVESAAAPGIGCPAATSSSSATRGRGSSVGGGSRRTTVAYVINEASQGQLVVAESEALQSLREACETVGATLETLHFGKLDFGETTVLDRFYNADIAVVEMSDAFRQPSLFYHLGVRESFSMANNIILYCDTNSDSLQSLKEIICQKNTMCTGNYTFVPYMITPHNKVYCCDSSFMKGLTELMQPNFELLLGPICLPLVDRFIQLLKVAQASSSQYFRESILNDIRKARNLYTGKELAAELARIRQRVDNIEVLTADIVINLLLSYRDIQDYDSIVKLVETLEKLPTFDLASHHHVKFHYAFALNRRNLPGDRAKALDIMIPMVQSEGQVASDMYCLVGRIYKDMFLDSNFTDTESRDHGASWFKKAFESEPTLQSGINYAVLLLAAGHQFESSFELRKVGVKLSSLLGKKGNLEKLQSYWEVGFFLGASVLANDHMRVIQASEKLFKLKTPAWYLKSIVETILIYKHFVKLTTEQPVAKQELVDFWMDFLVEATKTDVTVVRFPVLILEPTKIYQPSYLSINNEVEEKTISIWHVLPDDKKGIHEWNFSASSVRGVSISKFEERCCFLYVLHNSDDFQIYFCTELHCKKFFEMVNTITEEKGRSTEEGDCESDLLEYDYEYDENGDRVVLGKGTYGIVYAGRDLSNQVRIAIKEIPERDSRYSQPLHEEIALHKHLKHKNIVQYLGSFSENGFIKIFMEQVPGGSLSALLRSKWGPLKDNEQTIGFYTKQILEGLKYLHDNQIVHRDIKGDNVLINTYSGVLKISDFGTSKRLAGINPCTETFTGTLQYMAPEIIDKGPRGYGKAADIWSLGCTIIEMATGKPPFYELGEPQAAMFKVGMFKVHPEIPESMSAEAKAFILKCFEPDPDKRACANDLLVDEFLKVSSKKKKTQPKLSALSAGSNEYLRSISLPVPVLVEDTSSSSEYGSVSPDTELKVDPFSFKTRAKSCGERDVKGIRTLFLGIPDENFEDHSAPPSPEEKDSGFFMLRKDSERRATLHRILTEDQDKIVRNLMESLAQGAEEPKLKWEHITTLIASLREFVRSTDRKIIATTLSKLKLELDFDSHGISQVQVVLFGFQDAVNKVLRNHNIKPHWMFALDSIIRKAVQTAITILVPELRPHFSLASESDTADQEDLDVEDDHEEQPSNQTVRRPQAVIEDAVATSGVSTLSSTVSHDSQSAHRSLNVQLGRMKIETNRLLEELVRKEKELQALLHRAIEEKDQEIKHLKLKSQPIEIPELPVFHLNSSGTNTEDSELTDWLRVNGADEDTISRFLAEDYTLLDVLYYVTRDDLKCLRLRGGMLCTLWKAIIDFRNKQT
# ALK tyrosine kinase receptor (Homo sapiens), sequence (Q9UM73 19-1620 limits assumed): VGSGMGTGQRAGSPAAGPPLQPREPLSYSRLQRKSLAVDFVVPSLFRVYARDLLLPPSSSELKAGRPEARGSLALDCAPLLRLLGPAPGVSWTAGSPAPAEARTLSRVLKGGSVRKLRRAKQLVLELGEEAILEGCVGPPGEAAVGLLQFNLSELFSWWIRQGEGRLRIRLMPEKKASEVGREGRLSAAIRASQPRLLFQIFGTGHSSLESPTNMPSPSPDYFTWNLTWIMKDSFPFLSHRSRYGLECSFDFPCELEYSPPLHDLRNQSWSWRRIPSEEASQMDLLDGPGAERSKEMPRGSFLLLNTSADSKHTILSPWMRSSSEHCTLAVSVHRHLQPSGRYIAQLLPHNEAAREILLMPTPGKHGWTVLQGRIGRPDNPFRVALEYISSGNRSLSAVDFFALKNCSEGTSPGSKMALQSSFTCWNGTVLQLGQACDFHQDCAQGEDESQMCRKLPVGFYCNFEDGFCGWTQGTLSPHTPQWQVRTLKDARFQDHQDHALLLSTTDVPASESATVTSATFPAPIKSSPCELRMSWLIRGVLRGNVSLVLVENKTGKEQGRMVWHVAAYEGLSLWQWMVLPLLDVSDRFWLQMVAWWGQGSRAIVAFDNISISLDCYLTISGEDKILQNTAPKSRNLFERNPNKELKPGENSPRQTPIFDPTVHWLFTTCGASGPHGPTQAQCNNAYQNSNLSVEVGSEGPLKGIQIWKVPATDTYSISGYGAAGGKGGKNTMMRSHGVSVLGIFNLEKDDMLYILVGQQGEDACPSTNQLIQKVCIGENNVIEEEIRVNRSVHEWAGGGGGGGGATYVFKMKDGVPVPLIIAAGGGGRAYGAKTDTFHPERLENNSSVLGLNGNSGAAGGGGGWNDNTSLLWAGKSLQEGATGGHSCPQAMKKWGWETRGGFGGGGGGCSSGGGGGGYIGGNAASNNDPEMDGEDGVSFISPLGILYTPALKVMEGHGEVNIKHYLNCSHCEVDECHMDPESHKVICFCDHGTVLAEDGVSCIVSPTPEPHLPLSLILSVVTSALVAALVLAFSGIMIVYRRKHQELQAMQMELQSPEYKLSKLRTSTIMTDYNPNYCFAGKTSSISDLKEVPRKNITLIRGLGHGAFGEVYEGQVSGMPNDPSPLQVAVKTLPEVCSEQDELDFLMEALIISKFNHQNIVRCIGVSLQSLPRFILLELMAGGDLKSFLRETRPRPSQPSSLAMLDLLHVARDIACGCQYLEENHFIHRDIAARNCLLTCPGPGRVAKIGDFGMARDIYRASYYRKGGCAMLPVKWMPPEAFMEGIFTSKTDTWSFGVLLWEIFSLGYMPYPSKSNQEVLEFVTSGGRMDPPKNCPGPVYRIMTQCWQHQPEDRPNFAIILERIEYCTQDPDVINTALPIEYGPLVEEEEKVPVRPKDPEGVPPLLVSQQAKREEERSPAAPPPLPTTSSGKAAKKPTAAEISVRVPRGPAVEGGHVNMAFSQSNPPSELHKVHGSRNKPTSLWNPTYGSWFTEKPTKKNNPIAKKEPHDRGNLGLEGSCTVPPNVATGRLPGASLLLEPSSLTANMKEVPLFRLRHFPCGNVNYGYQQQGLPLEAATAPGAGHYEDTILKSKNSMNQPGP
# T2 sequence (P54619 whole entry): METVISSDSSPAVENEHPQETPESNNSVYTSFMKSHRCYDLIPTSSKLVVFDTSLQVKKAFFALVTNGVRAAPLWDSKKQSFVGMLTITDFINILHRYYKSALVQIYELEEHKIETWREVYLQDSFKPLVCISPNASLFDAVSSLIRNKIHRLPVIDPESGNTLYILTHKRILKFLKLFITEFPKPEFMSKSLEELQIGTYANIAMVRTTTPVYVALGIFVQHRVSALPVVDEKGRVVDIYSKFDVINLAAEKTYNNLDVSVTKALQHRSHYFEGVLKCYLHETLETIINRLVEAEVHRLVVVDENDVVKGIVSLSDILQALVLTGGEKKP
# T2 sequence (Q13131 whole entry partner): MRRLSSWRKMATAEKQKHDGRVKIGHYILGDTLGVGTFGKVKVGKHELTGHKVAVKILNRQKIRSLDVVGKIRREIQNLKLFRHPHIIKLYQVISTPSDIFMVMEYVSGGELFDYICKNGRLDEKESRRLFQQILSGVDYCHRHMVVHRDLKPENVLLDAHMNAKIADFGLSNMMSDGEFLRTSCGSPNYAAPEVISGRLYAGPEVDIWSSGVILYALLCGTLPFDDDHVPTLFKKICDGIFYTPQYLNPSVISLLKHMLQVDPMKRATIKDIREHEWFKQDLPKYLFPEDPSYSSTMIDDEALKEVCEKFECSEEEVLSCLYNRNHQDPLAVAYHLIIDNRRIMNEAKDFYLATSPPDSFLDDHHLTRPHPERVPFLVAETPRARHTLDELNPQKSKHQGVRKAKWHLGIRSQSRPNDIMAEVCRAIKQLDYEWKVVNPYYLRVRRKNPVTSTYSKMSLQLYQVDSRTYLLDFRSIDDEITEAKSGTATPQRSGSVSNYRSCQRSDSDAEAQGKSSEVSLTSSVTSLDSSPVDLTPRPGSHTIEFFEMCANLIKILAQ
# T2 sequence (Q9Y478 2-270 partner limits assumed): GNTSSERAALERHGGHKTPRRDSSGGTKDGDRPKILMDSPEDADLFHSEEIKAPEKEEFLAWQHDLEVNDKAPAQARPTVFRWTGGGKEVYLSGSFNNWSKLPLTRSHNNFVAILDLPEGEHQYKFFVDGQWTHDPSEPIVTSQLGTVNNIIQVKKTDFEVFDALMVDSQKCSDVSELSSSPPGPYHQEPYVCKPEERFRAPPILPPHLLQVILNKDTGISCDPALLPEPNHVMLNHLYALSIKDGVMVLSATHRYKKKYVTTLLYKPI
SMILES,residual activity [1] [%],residual activity [2] [%],residual activity [3] [%],residual activity [4] [%],residual activity [5] [%],residual activity [6] [%],residual activity [7] [%],residual activity [8] [%],residual activity [9] [%],residual activity [10] [%]
Cc1cccc(-c2[nH]c(C(C)(C)C)nc2-c2ccc3c(c2)OCO3)n1,102,1,-6,102,83,106,78,102,88,83
Oc1c2ccccc2c2c3c(cccc13)N=N2,29,86,84,64,24,69,28,28,17,36
CC#CC(=O)Nc1cc2c(Nc3ccc(F)c(Cl)c3)ncnc2cn1,81,137,99,99,84,79,74,95,86,104
N#CCCc1ccc2c(c1)-c1[nH]c3ccc([N+](=O)[O-])cc3c1CC(=O)N2,45,67,23,57,29,27,17,10,8,
Nc1cccc(-c2cc3c(Oc4cccc(O)c4)ncnc3[nH]2)c1,8,72,36,53,13,54,15,31,7,96
Nc1nc(Nc2ccc(S(N)(=O)=O)cc2)nn1C(=S)Nc1c(F)cccc1F,1,7,-4,-2,-1,-3,0,1,0,1
CN(C)c1ccc(/C=C2\C(=O)Nc3ccccc32)cc1,27,127,105,92,50,97,56,93,80,92
CC(C)n1cnc2/c(=N/c3cccc(Cl)c3)nc(NCCO)[nH]c21,52,103,120,76,30,88,45,75,29,90
Cc1nc2cc3nc(-c4cccs4)cnc3cc2n1C,112,123,88,116,83,118,85,116,78,109
O=C1NC(=O)/C(=C\c2ccc3nccnc3c2)S1,46,115,93,94,45,108,56,90,81,78
c1ccc(-c2n[nH]cc2-c2ccnc3ccccc23)nc1,105,-3,-4,86,76,101,81,99,90,98
CC[n+]1c(/C=C/N(C)c2ccccc2)n(-c2ccccc2)c2ccc(-c3nc4ccccc4s3)cc21,69,122,87,97,75,116,91,121,89,106
Cn1cc(/C=C2\C(=O)Nc3ccc(S(N)(=O)=O)cc32)c2ccccc21,31,118,104,9,4,9,4,18,11,29
Nc1n[nH]c2nnc(-c3c(-c4ccccc4)nn4ccccc34)cc12,93,111,86,90,82,92,98,105,79,96
CCC(=O)Nc1ccc2ncnc(Nc3cccc(Br)c3)c2c1,88,125,105,103,94,105,87,99,92,108
O=C(Nc1cccc(Nc2nccc(Nc3cccc(C(F)(F)F)c3)n2)c1)C1CC1,48,106,69,96,81,88,83,26,41,89
COc1ccc(CNc2nc(N(CCO)CCO)nc3c2ncn3C(C)C)cc1,61,97,118,97,80,86,88,107,77,95
O=c1c2ccccc2[nH]c(=S)n1CCN1CCC(=C(c2ccc(F)cc2)c2ccc(F)cc2)CC1,73,149,111,101,84,97,74,90,120,106
